The source made the active and inactive calls. How the source made its calls: active means hit-call score of the fitted dose curve at least 0.9, where 1 is the maximum; inactive means score below 0.9.
Read-out: not listed separately
Experiment: CEETOX_H295R_ESTRADIOL: CeeTox H295R High-throughput Steroidogenesis Assay for Estradiol (AID 2283440);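 further: estradiol secreted into medium quantified by LC-MS/MS after dansyl derivatisation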
Conditions: actives raise or lower the signal
In short: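 Readout is estradiol in conditioned medium, quantified by reverse-phase HPLC-MS/MS against a 7-point standard curve. Cells: H295R, forskolin-stimulated, then dosed 48 h in 0.1% DMSO; activity fitted in both directions relative to DMSO.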
With `CCCCCc1ccc(O)cc1` the outcome was “inactive”.
With `Oc1cc2ccccc2cc1O` the outcome was “inactive”.
With `Clc1ccc(Nc2nnc(Cc3ccncc3)c3ccccc23)cc1` the AC50 was 2.39 µM (active).
For `COc1cc([N+](=O)[O-])ccc1N`, the outcome was “inactive”.
With `Cc1cccc2c1ccc1ccccc12` the outcome was “inactive”.
With `CC(C)CCOCCC(C)C` the outcome was “inactive”.
With `O=C(NCc1ncc(C(F)(F)F)cc1Cl)c1c(Cl)cccc1Cl` the outcome was “inactive”.
In the case of `CC(C)(c1ccc(Oc2ccc(N)cc2)cc1)c1ccc(Oc2ccc(N)cc2)cc1`, the outcome is reported as “inactive”.

Read-out: not listed separately
Experiment: CEETOX_H295R_ESTRONE: CeeTox H295R High-throughput Steroidogenesis Assay for Estrone (AID 2283441);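 further: estrone secreted into medium measured by LC-MS/MS after dansyl derivatization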;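 on AC50: human adrenal H295R cells prestimulated with forskolin for two days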
Conditions: actives raise or lower the signal
Description: CEETOX_H295R is a cell-based, multiplexed-readout assay that uses H295R, a human adrenal gland cell line, with measurements taken at 48 hours after chemical dosing in a 96-well plate.CEETOX_H295R_ESTRONE is one of 23 assay component(s) measured or calculated from the CEETOX_H295R assay. It is designed to make measurements of hormone induction, a form of inducible reporter, as detected with absorbance signals by HPLC-MS-MS technology.Data from the assay component CEETOX_H295R_ESTRONE was analyzed into 1 assay endpoint. This assay endpoint, CEETOX_H295R_ESTRONE, was analyzed with bidirectional fitting relative to DMSO as the negative control and baseline of activity. Using a type of inducible reporter, gain or loss-of-signal activity using HPLC-MS-MS was used to understand synthesis of Estrone in H295R cell line at 48hr of chemical exposure. To generalize the intended target to other relatable targets, this assay endpoint is annotated to the steroid hormone intended target family, where the subfamily is estrogens.
Cell culture and media preparation procedures were conducted in accordance with OECD Test No. 456 guidelines, with minor modifications. H295R cells (ATCC CRL-2128) were expanded for 5 passages and frozen in batches in liquid nitrogen. Prior to the steroidogenesis assay, H295R cells were thawed and passed at least 4 times. The maximum passage was 10. […] After seeding cells into 96-well plates at 50-60% confluency, cells were allowed to adhere overnight. Prior to chemical testing, culture medium was replaced with 175 uL medium containing 10 uM forskolin to stimulate steroidogenesis for 48 hours. Following prestimulation, forskolin medium was replaced with medium containing test chemical solubilized in DMSO (ensuring a final concentration of 0.1% DMSO). Test chemicals were incubated for 48 hours, then the medium was removed and split into 2 vials containing approximately 75uL each, and stored at -80 C prior to hormone analysis. For steroid quantification, media samples were shipped to OpAns, LLC (Durham, NC) on dry ice, and samples were thawed to room temperature prior to liquid-liquid extraction. Steroid hormones were extracted from media samples using methyl tertbutyl ether (MTBE). An extra derivatization with dansyl chloride was included for estrogen (estrone and estradiol) detection only. Steroid hormones were separated by HPLC, eluted using a reverse phase C18 gradient with electrospray positive ionization, followed by quantification by tandem mass spectrometry (MS/MS). Data were acquired on a MassHunter Workstation Acquisition version B03.01 (Agilent Technologies, Inc.) and processed using MassHunter Quantitative Analysis for QQQ. Accuracy was determined for each hormone analyte from 3 standards to determine upper and lower limits of quantification (ULOQ and LLOQ, respectively) using a 7-point standard curve. Precision and accuracy of the extraction and quantification methods were calculated as the percent relative standard deviation (%RSD) of the spiked standards and percent spiked standard recovered, respectively. The goal was to achieve 100% accuracy (i.e., recover all spiked-in standard at quantification with minimal loss during run time) and good precision (i.e., have %RSD <15% to ensure reproducibility). Test medium was removed following chemical exposure, and cell viability was evaluated in the same wells by MTT. MTT procedures were as follows: after removal of test medium, 500 uL of 0.5 mg/ml of 3-[4,5-dimethylthiazol-2-y]2,5-diphenyltetrazoliumbromide solution was added to the cells. Following a 4-hour incubation at 37 C and 5% CO2 to allow formazan-crystal formation, the MTT solution was removed and blue formazan salt crystals were solubilized using 500uL anhydrous isopropanol with shaking for 20 minutes. Absorbance was read at 570 and 650nm using a Packard Fusion microplate reader. Background correction of absorbance units was used to determine percent change relative to controls. […] […]
With `CCCCCc1ccc(O)cc1` the outcome was “inactive”.
In the case of `Oc1cc2ccccc2cc1O`, the outcome is reported as “inactive”.
With `Clc1ccc(Nc2nnc(Cc3ccncc3)c3ccccc23)cc1` the AC50 was 4.2 µM (active).
With `COc1cc([N+](=O)[O-])ccc1N` the outcome was “inactive”.
In the case of `Cc1cccc2c1ccc1ccccc12`, the outcome is reported as “inactive”.
For `CC(C)CCOCCC(C)C`, the outcome was “inactive”.
In the case of `O=C(NCc1ncc(C(F)(F)F)cc1Cl)c1c(Cl)cccc1Cl`, the outcome is reported as “inactive”.
For `CC(C)(c1ccc(Oc2ccc(N)cc2)cc1)c1ccc(Oc2ccc(N)cc2)cc1`, the outcome was “inactive”.

Read-out: not listed separately
Experiment: CEETOX_H295R_PROG: CeeTox H295R High-throughput Steroidogenesis Assay for Progesterone (PROG) (AID 2283442);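 on AC50: human H295R adrenal cells primed with 10 µM forskolin before dosing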
Conditions: actives raise or lower the signal
In short: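 Measured analyte is progesterone secreted by H295R cells at 48 h of chemical treatment, following 10 uM forskolin priming. Quantitation used HPLC-MS/MS against a 7-point standard curve; cytotoxicity was checked by MTT absorbance.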
For `CCCCCc1ccc(O)cc1`, the outcome was “inactive”.
In the case of `Oc1cc2ccccc2cc1O`, the outcome is reported as “inactive”.
With `Clc1ccc(Nc2nnc(Cc3ccncc3)c3ccccc23)cc1` the outcome was “inactive”.
In the case of `C[C@]12CC[C@@H]3c4ccc(O)cc4CC[C@H]3[C@@H]1C[C@@H](O)[C@@H]2O`, the outcome is reported as “inactive”.
For `COc1cc([N+](=O)[O-])ccc1N`, the AC50 was 24.2 µM (active).
For `c1cc[nH]c1`, the outcome was “inactive”.
In the case of `COc1cccc(O)c1`, the outcome is reported as “inactive”.
In the case of `Cc1cccc2c1ccc1ccccc12`, the outcome is reported as “inactive”.
In the case of `CCCCCC(C)OC(=O)COc1ccc(Cl)c2cccnc12` (configuration not stated), the outcome is reported as “inactive”.
With `CC(C)CCOCCC(C)C` the outcome was “inactive”.
For `O=C(NCc1ncc(C(F)(F)F)cc1Cl)c1c(Cl)cccc1Cl`, the AC50 was 7.48 µM (active).
For `CC(C)(C)c1ccc(O)c(O)c1`, the AC50 was 32.3 µM (active).
In the case of `CC(C)(c1ccc(Oc2ccc(N)cc2)cc1)c1ccc(Oc2ccc(N)cc2)cc1`, the AC50 is reported as 0.134 µM (active).

Read-out: Tumor necrosis factor receptor superfamily member 6 (Homo sapiens) (UniProt P25445)
Experiment: LTEA_HepaRG_FAS: Life Technologies and Expression Analysis (LTEA) Assay for Fas cell surface death receptor (FAS) using HepaRG (AID 2283447)
Conditions: mRNA level, 48 h; actives raise or lower the signal
In short: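 Differentiated human HepaRG cells, pre-cultured 48 h, were exposed in duplicate for 48 h to 8-point half-log concentrations (top 100 uM, 0.5% DMSO) in serum-free induction medium; FAS mRNA measured by qRT-PCR, normalized to ACTB/GAPDH/POLR2A, bidirectional fit versus DMSO.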
In the case of `CN(Cc1cnc2nc(N)nc(N)c2n1)c1ccc(C(=O)N[C@@H](CCC(=O)O)C(=O)O)cc1`, the outcome is reported as “inactive”.
In the case of `CCCCCCCCCCCCOS(=O)(=O)O`, the outcome is reported as “inactive”.
In the case of `CCCCc1oc2ccccc2c1C(=O)c1cc(I)c(OCCN(CC)CC)c(I)c1`, the AC50 is reported as 66.6 µM (active).
In the case of `CN(C)CCOC(c1ccccc1)c1ccccc1`, the outcome is reported as “inactive”.
With `O=C(c1ccccc1)c1ccccc1` the outcome was “inactive”.
With `CCCCC=O` the outcome was “inactive”.
For `CCCCCCCCCCCCCCC`, the outcome was “inactive”.
In the case of `CC(=O)Nc1ccc(O)cc1`, the outcome is reported as “inactive”.
With `O=C(CCCN1CCC(O)(c2ccc(Cl)cc2)CC1)c1ccc(F)cc1` the AC50 was 85.8 µM (active).
For `CCCCC(CC)C(=O)O` (configuration not stated), the outcome was “inactive”.
With `Cc1[nH]nc2c1N=C(c1ccccc1Cl)c1cc([N+](=O)[O-])ccc1N2` the AC50 was 4.11 µM (active).
In the case of `OCC(CO)(CBr)CBr`, the outcome is reported as “inactive”.
With `N=C(N)c1ccc(OCCCCCOc2ccc(C(=N)N)cc2)cc1` the AC50 was 4.23 µM (active).
With `CCC(C)c1ccccc1O` (configuration not stated) the outcome was “inactive”.
In the case of `O=C1NS(=O)(=O)c2ccccc21`, the outcome is reported as “inactive”.
With `CS(=O)(=O)c1ccc([C@@H](CC2CCCC2)C(=O)Nc2cnccn2)cc1Cl` the outcome was “inactive”.

Read-out: Cyclin D2 (CCND2), CCND2 (gene 894)
Experiment: LTEA_HepaRG_CCND2: Life Technologies and Expression Analysis (LTEA) Assay for Cyclin D2 (CCND2) using HepaRG (AID 2283449);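 further: CCND2 transcript measured by TaqMan qRT-PCR and normalised to three housekeeping genes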
Conditions: mRNA level, 48 h; actives raise or lower the signal
In short: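 Differentiated human HepaRG cells were exposed for 48 h in serum-free induction medium to eight half-log concentrations topping at 100 uM (0.5% DMSO vehicle). CCND2 mRNA was quantified by TaqMan qRT-PCR, normalised to ACTB, GAPDH and POLR2A, and fitted bidirectionally against DMSO.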
With `CN(Cc1cnc2nc(N)nc(N)c2n1)c1ccc(C(=O)N[C@@H](CCC(=O)O)C(=O)O)cc1` the outcome was “inactive”.
With `CCCCCCCCCCCCOS(=O)(=O)O` the outcome was “inactive”.
In the case of `CCCCc1oc2ccccc2c1C(=O)c1cc(I)c(OCCN(CC)CC)c(I)c1`, the outcome is reported as “inactive”.
In the case of `O=C(c1ccccc1)c1ccccc1`, the outcome is reported as “inactive”.
In the case of `CCCCC=O`, the outcome is reported as “inactive”.
For `CCCCCCCCCCCCCCC`, the outcome was “inactive”.
With `CC(=O)Nc1ccc(O)cc1` the outcome was “inactive”.
For `Cc1[nH]nc2c1N=C(c1ccccc1Cl)c1cc([N+](=O)[O-])ccc1N2`, the outcome was “inactive”.
In the case of `OCC(CO)(CBr)CBr`, the outcome is reported as “inactive”.
With `N=C(N)c1ccc(OCCCCCOc2ccc(C(=N)N)cc2)cc1` the outcome was “inactive”.
With `CCC(C)c1ccccc1O` (configuration not stated) the outcome was “inactive”.

Read-out: Cyclin Dependent Kinase Inhibitor 1A (CDKN1A), CDKN1A (gene 1026)
Experiment: LTEA_HepaRG_CDKN1A: Life Technologies and Expression Analysis (LTEA) Assay for Cyclin Dependent Kinase Inhibitor 1A (CDKN1A) using HepaRG (AID 2283450)
Conditions: mRNA level, 48 h; actives raise or lower the signal
In short: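 Gain or loss of CDKN1A transcript is scored by bidirectional fitting against 0.5% DMSO vehicle. Human HepaRG cultures receive chemicals for 48 h across an 8-point series peaking at 100 uM; expression comes from qRT-PCR.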
With `CN(Cc1cnc2nc(N)nc(N)c2n1)c1ccc(C(=O)N[C@@H](CCC(=O)O)C(=O)O)cc1` the outcome was “inactive”.
In the case of `CCCCCCCCCCCCOS(=O)(=O)O`, the outcome is reported as “inactive”.
With `CCCCc1oc2ccccc2c1C(=O)c1cc(I)c(OCCN(CC)CC)c(I)c1` the AC50 was 68.3 µM (active).
For `CN(C)CCOC(c1ccccc1)c1ccccc1`, the outcome was “inactive”.
With `O=C(c1ccccc1)c1ccccc1` the outcome was “inactive”.
With `CCCCC=O` the outcome was “inactive”.
In the case of `CCCCCCCCCCCCCCC`, the outcome is reported as “inactive”.
With `CC(=O)Nc1ccc(O)cc1` the outcome was “inactive”.
With `O=C(CCCN1CCC(O)(c2ccc(Cl)cc2)CC1)c1ccc(F)cc1` the AC50 was 79.9 µM (active).
For `CCCCC(CC)C(=O)O` (configuration not stated), the outcome was “inactive”.
In the case of `Cc1[nH]nc2c1N=C(c1ccccc1Cl)c1cc([N+](=O)[O-])ccc1N2`, the outcome is reported as “inactive”.
In the case of `OCC(CO)(CBr)CBr`, the outcome is reported as “inactive”.
For `N=C(N)c1ccc(OCCCCCOc2ccc(C(=N)N)cc2)cc1`, the AC50 was 10.1 µM (active).
In the case of `CCC(C)c1ccccc1O` (configuration not stated), the outcome is reported as “inactive”.
With `O=C1NS(=O)(=O)c2ccccc21` the outcome was “inactive”.
In the case of `CS(=O)(=O)c1ccc([C@@H](CC2CCCC2)C(=O)Nc2cnccn2)cc1Cl`, the AC50 is reported as 50 µM (active).
